The record followed here is PubChem BioAssay (EPA / NIEHS).

What is called AC50 is the concentration giving half of the maximal activity seen.

Calls of active or inactive are those of the source. How the source made its calls: active means hit-call score of the fitted dose curve at least 0.9, where 1 is the maximum; inactive means score below 0.9.

Read-out in this test: Basic fibroblast growth factor (bFGF), FGF2 (gene 2247)
Kind of test: BSK_MyoF_bFGF: BioMAP Diversity Plus: MyoF Assay for Basic fibroblast growth factor (bFGF) Biomarker Activity (AID 2284246). Particulars: primary human lung fibroblasts. On the procedure: BSK_MyoF is a cell-based, multiplexed-readout assay that uses lung fibroblasts, a human […] primary cell, with measurements taken at 24 hours after chemical dosing in a microplate: 96-well plate.BSK_MyoF_bFGF is an assay component measured in the BSK_MyoF assay. It measures bFGF antibody related to regulation of gene expression using ELISA technology.Data from the assay component BSK_MyoF_bFGF was analyzed at the endpoint, BSK_MyoF_bFGF, in the positive analysis fitting direction relative to DMSO as the negative control and baseline of activity. Using a type of binding reporter, gain or loss-of-signal activity can be used to understand protein changes. To generalize the intended target to other relatable targets, this assay endpoint is annotated to the 'growth factor' intended target family, where the subfamily is 'basic fibroblast growth factor '.
The levels of cell surface (or secreted, indicated by the prefix "s") biomarker endpoints were measured by ELISA. Overt cytotoxicity to cells in confluent adherent cultures (all systems other than the BT system) was assessed by measuring total protein levels using sulforhodamine B (SRB) staining in parallel cultures at the time of biomarker measurements, indicated as SRB endpoints. For proliferation assays for adherent cell types, individual cell types are cultured at sub-confluence and relative cell numbers quantified by SRB staining at time points optimized for each system (48 h: 3C and CASM3C systems; 72 h: BT and HDF3CGF systems; 96 h: SAg system). SRB was performed by staining cells with 0.1% SRB after fixation with 10% TCA and reading wells at 560 nm.Viability and proliferation of PBMC (T cells) was quantified by Alamar Blue reduction for the SAg and BT systems. For PBMC viability (referred to as PBMC Cytotoxicity within the assay endpoint names), cells were plated (75,000/well in a 96-well plate) and then chemical samples added for 1 h before addition of activators, SEB and TSST-1 (20 ng/mL final concentration each). Cells were incubated for 90 h. Then, Alamar Blue (20 uL/well) (Invitrogen, Cat DAL1100) was added for 6 h, and the plates were read with a fluorescence microplate reader at 546/580 nm (excitation/emission). For PBMC proliferation, cells were plated and activated as above but incubated for only 16 h prior to addition of Alamar Blue. Plates were read after 6 h.
As for `c1ccc(-c2ccccn2)nc1`, the outcome was inactive.

Consider `CCCCCCCCc1ccc(Nc2ccc(CCCCCCCC)cc2)cc1`, for which the result was inactive.

Take `CCCCCCCCCCCCCCCC[N+](C)(C)CC`: the AC50 was 8.45 µM (active).

For the molecule `CCCCC(CC)COC(=O)c1ccccc1O` (configuration not stated), the outcome was inactive.

`C#CC1(O)CC[C@H]2[C@@H]3CCC4=CCCC[C@@H]4[C@H]3CC[C@@]21C` (some centres not stated): the AC50 was 33 µM (active).

On to `COCc1c(C(C)C)nc(C(C)C)c(/C=C/[C@@H](O)C[C@@H](O)CC(=O)O)c1-c1ccc(F)cc1`, for which the result was inactive.

For `c1ccc2c(c1)ccc1cc3c(ccc4ccccc43)cc12`, the result was inactive.

For the molecule `CC1OC1C1CCC2(C)OC2C1` (configuration not stated), the result was inactive.

In the case of `CCOc1nc(F)cc2nc(S(=O)(=O)Nc3c(Cl)cccc3C(=O)OC)nn12`, the outcome was inactive.

Regarding `S=C(NC1CCCCC1)NC1CCCCC1`, the result was inactive.

With `CCO[Si](CCCN=C=O)(OCC)OCC`, the result was inactive.

Regarding `CC(C)C(=O)C(C)C`, the outcome was inactive.

Consider `C=CCOCC(O)CCl` (configuration not stated), for which the outcome was inactive.

Turning to `c1ccc2c(c1)ccc1ncccc12`, the outcome was inactive.

On to `C=CCOc1c(Br)cc(Br)cc1Br`, for which the AC50 is 34 µM (active).

Take `COc1ccc2nc(N)sc2c1`: the result was inactive.

For `C=CC=CC=CCCCCC`, the result was inactive.

Turning to `CCCCC/C=C\C/C=C\CCCCCCCC(=O)OC`, the result was inactive.

For `O=C(Nc1ccccc1SSc1ccccc1NC(=O)c1ccccc1)c1ccccc1`, the result was inactive.

`O=C(Cl)c1cc(C(=O)Cl)cc(C(=O)Cl)c1`: the AC50 was 36.9 µM (active).

In the case of `CCCCNc1ccc(NCCCC)c2c1C(=O)c1ccccc1C2=O`, the result was inactive.

With `CC(C)(c1cc(Br)c(OCCO)c(Br)c1)c1cc(Br)c(OCCO)c(Br)c1`, the AC50 was 9.52 µM (active).

On to `C=CC(=O)OCC(Br)CBr` (configuration not stated), for which the AC50 is 37.5 µM (active).

Take `O=c1c2ccccc2oc2ccccc12`: the result was inactive.

In the case of `C/C=C\C/C=C/CCCCCCCCOC(C)=O`, the outcome was inactive.

For the molecule `N#[N+]c1ccc2c(S(=O)(=O)[O-])cccc2c1O`, the outcome was inactive.

Regarding `O=Nc1ccc(O)cc1`, the result was inactive.
